# In all, about 330,000 compounds went through this assay and about 1,900 (0.58%) were called active. Another 4% or so got no clear call; they are omitted. Only a sample is shown. Results with a measured potency or affinity are listed apart. Unmarked numbers belong to inactive results. Cut-off read from the data, not from the text of the source: inconclusive = inhibition above about 70% without an active follow-up result; inactive = below that.
# Test: M. tuberculosis growth inhibition, HTS (AID 449762);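 note: bacterial growth assessed after seven days of incubation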
# Settings: M. tuberculosis H37Rv growth inhibition, 7H9 media; at 25 µM; active compounds read high
row,SMILES,inhibition [%]
1,COc1cccc(-c2cccc(NC(=O)C3CCN(C4CCOCC4)CC3)c2)c1,6.63
2,O=C1C2C(C(=O)N1/N=C/c1ccc(N3CCCCC3)o1)C1C=CC2C12CC2 (centres undefined),6.38
3,Cc1ccc(/C=N/N2C(=O)C3C(C2=O)C2C=CC3C23CC3)o1 (centres undefined),-4.61
4,CC(C)(C)n1nnnc1C(c1ccc(Cl)cc1)N1CCCc2ccccc21 (centres undefined),-4.81
5,N#C/C(=N\Nc1ccc(Cl)cc1)C(N)=S,59.5
6,N#C/C(=N\Nc1ccccc1)C(N)=S,2.54
7,Cc1ccc(C)c(N=Nc2nc3ccccc3n2C)c1,-4.4
8,Cn1c(NN=O)nc2ccccc21,0.37
9,CCCCCc1ccc(-c2cn(CN3C(=O)c4ccccc4C3=O)nn2)cc1,-0.74
10,COC(=O)c1cc(COC(=O)c2ccc3ccccc3n2)oc1C,5.66
11,O=C(Cc1ccc([N+](=O)[O-])cc1)Nc1ccc(Cl)cc1,-3.64
12,CCc1cccc(NC(=O)Cc2ccc([N+](=O)[O-])cc2)c1,-1.32
13,Fc1ccc(CSc2ccc3nnc(-c4cccnc4)n3n2)cc1,-5.63
14,Cn1c(-c2ccc(=O)[nH]c2)nc2ccccc21,-2.91
15,COC(=O)CC(NC(=O)c1ccco1)c1cccc2ccccc12 (centres undefined),-11
16,CC(=O)O[C@H]1CC[C@H]2[C@@H]3CCc4cc(O)ccc4[C@H]3CC[C@]12C,3.79
17,C[C@]12CC[C@@H]3c4ccc(O)cc4CC[C@H]3[C@@H]1CC[C@@H]2OC(=O)CCC(=O)O,5.59
18,COc1ccc(/C=N/NC(=O)c2nonc2C)cc1,5.08
19,COc1ccc(CCNC(=O)CSc2nn(-c3ccccc3)c(=S)s2)cc1,-1.49
20,COc1ccc(C(=O)N(Cc2ccco2)C(C(=O)NC2CCCC2)c2ccc(O)cc2)cc1OC (centres undefined),-4.43

row,SMILES,inhibition [%]
1,O=C(NC1CCCCC1)C(c1ccc2ncccc2c1)N(Cc1ccc2c(c1)OCO2)C(=O)c1cccs1 (centres undefined),7
2,COc1cc(C(=O)Nc2ccc3nc4n(c(=O)c3c2)CCCC4)ccc1Br,0.83
3,O=[N+]([O-])c1ccc(N2CCN(Cc3ccccc3)CC2)s1,62.1
4,O=[N+]([O-])c1ccc(CN2CCCCCC2)s1,-2.04
5,CC(=O)N(CC1CCCO1)c1nnc(-c2cnccn2)s1 (centres undefined),-7.32
6,CCOC(=O)C[N+](C)(C)CCOC1CC2CCC1(C)C2(C)C (centres undefined),0.01
7,CCCOC(=O)C[N+](C)(C)CCOC1CC2CCC1(C)C2(C)C (centres undefined),-2.27
8,CCN(CC)c1ccc(C=NCCNS(=O)(=O)c2ccc(C)cc2)cc1,-5.21
9,CCOc1cc(/C=N/Nc2nc3ccccc3[nH]2)cc(Br)c1OCC(=O)N(C)C,54.1
10,CCOc1cc(/C=C2\COc3ccccc3C2=O)ccc1OCC(=O)N(C)C,36.2
11,Nn1c(SCC(=O)Nc2ccccc2)nnc1C1CCCCC1,-4.13
12,CCO[C@H]1OC(C(=O)NC2CC2)=C[C@@H](c2csc3ccccc23)[C@@H]1CCCO,2.79
13,O=C(CC1C(=O)NCCN1Cc1c(F)cccc1Cl)NC1CCCC1 (centres undefined),-8.1
14,O=[N+]([O-])c1cc(Cl)ccc1N1CCN(c2cccc(C(F)(F)F)c2)CC1,12
15,CN(C)CCCN(C(=O)c1ccc(S(=O)(=O)N2CCc3ccccc32)cc1)c1nc2ccc(F)cc2s1,2.5
16,CN(C)CCCN(C(=O)c1ccc(S(=O)(=O)N2CCc3ccccc32)cc1)c1nc2ccc(Cl)cc2s1,6.05
17,COc1ccccc1NC(=S)N(Cc1ccc(C(=O)O)cc1)Cc1ccc(OC)c(OC)c1,1.31
18,O=C(NCc1n[nH]c(=S)n1-c1ccc(F)cc1)c1ccc(S(=O)(=O)N2CCCCC2)cc1,0.39
19,Cc1ccc(CNC(=O)c2ccc(Cn3cc(-c4ccc(C)cc4)nc3-c3ccncc3)cc2)cc1,8.49
20,CCCNC(=O)c1ccc(Cn2cc(-c3ccc(OC)cc3)nc2C(C)N)cc1 (centres undefined),-9.06

row,SMILES,inhibition [%]
1,O=C(NCCc1ccccc1Cl)C1CCC(=O)N(C2CCCCCC2)C1 (centres undefined),4.37
2,COc1cc(OC)cc(C(=O)NCCSC2CCCCC2)c1,1.7
3,C=CCc1ccccc1OCC(O)CN1CCN(c2ccc(C)cc2)CC1 (centres undefined),8.24
4,COC(=O)c1ccccc1C(=O)N(Cc1cccnc1)CC1CCCN(C2CCCCC2)C1 (centres undefined),2.83
5,O=C(c1cc2ccccc2[nH]1)N(Cc1cccnc1)CC1CCCN(C2CCCCC2)C1 (centres undefined),58
6,CCN(C(=O)c1ccccc1F)c1nc(-c2ccc(OC)cc2)cs1,5.39
7,CCc1c(C)c2ccc(OCC(N)=O)cc2oc1=O,4.28
8,CCOC(=O)CCc1c(C)c2ccc(OCC(=O)OC(C)C)cc2oc1=O,26.9
9,CCN(CC)CCCNc1nc2ccccc2c2nc(-c3ccncc3)nn12,-0.63
10,COCCCNc1nc2cc(OC)c(OC)cc2c2nc(-c3ccccc3)nn12,13
11,CCCCCCCCCCCC(=O)N1CC(=O)NC(=O)C1,-0.85
12,CC(C)CCN1CC(=O)N2[C@@H](Cc3c([nH]c4ccccc34)C2(C)C)C1=O,1.66
13,c1ccc(Oc2nc(-c3cccnc3)nc3ccccc23)cc1,13.2
14,Cc1ccc(Oc2nc(-c3cccnc3)nc3ccccc23)c([N+](=O)[O-])n1,3.26
15,CCC(C)N1CCN(C(=O)Cc2ccccc2)CC1 (centres undefined),4.3
16,Cc1cc(=O)oc2cc(OCC(=O)N3CCN(C(C)c4ccccc4)CC3)c(Cl)cc12 (centres undefined),-5.58
17,Cc1ccc(NC(=O)CN(C)C(=O)c2cccc(S(=O)(=O)NCc3ccccc3)c2)cc1,2.27
18,CCOc1ccc(CCNC(=O)c2ccc(CS(=O)Cc3ccc(Cl)cc3)o2)cc1 (centres undefined),-1.24
19,O=C(NCCc1ccccc1)c1ccc(CS(=O)Cc2ccc(Cl)cc2)o1 (centres undefined),3.87

# Source: PubChem BioAssay AID449762 (Southern Research Specialized Biocontainment Screening …, 2010)
